Measurements: PubChem BioAssay (NCATS)
Values joined by “and” are separate entries in the source; they are usually repeats but may differ in a detail not shown here. Equal entries are not always repeated. Unmarked numbers belong to inactive results. Results filed as inconclusive are left out. Active and inactive are the calls of the source. Unless noted, the call rests on the fitted dose curve; in most records, active means well fitted curve in the direction sought with a large enough effect; inconclusive means small, poorly fitted or top-dose-only effect, or another doubt; inactive means no such curve, though single readings can be large; an effect the other way counts as inactive or inconclusive.

Columns and labels:
[1] = molecular target: T1, Hexokinase-4 (Homo sapiens) + Glucokinase regulatory protein (Homo sapiens) (UniProt P35557+Q14397); assay: qHTS assay for inhibitors of recombinant human GCK-GKRP interaction: ADP-Glo assay (AID 743206);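 further: plate controls were DMSO plus enzyme for no effect and no enzyme for full effect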
T1 sequence (P35557 whole entry, looked up): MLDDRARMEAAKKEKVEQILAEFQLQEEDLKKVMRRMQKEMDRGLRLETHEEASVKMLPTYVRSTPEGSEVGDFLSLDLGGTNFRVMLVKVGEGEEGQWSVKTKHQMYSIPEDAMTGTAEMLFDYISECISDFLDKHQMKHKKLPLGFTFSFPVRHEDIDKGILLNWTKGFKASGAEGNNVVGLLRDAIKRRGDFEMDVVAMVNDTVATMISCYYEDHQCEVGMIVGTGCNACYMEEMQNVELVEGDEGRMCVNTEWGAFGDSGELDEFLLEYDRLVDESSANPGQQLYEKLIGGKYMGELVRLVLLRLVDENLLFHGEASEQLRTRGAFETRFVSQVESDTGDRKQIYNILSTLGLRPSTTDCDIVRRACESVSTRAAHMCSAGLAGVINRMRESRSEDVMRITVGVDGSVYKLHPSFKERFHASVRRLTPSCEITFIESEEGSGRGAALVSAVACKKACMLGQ
T1 sequence (Q14397 whole entry, looked up): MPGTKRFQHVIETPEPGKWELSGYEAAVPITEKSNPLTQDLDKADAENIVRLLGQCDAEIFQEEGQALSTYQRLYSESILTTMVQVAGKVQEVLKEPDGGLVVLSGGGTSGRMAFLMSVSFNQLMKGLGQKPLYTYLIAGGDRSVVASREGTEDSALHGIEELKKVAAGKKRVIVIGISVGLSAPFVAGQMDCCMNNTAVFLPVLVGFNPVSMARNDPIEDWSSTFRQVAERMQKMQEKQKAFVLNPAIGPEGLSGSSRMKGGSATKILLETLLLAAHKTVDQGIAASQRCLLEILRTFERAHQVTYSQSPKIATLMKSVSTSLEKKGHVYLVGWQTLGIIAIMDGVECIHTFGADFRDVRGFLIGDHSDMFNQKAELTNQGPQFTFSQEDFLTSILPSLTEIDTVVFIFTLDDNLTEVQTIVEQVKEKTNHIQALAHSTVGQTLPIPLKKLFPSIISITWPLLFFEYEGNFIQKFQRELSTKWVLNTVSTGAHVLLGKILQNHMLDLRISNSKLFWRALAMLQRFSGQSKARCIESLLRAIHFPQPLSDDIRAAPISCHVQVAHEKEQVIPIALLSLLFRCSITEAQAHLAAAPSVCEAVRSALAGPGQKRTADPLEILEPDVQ
In short: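 Pin-transferred compounds meet a 15 nM GST-GCK/15 nM FLAG-GKRP/2 uM S6P mix (dispense concentrations). ATP is then added to 0.4 mM final with 5 mM glucose, and the reaction runs 60 min at room temperature. ADP is quantified luminescently.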

[2] = molecular target: T1, Hexokinase-4 (Homo sapiens) + Glucokinase regulatory protein (Homo sapiens); assay: qHTS assay for inhibitors of recombinant human GCK-GKRP interaction: HTRF assay (AID 743207);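 further: 0% = DMSO with GCK present and -100% = DMSO wells lacking GCK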
In short: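 After 60 min equilibration at room temperature with anti-FLAG XL665 and anti-GST antibodies, FRET ratio (665/615 nm, excitation 320 nm) was read. Proteins: GST-GCK and FLAG-GKRP, each 5 nM, plus 2 uM S6P, pH 7.1 buffer; GCK-free wells define minimum signal.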

[3] = qHTS assay for small molecule agonists of the antioxidant response element (ARE) signaling pathway measured by Nrf2-dependant transcriptional activity (AID 720636; active means well fitted curve in the direction sought with a large enough effect in the repeat runs; an effect the other way counts as inactive or inconclusive;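 further: HepG2 cells with an ARE-driven luciferase reporter; % of control where 0% means no effect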)
In short: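 ONE-Glo luminescence, read 30 min after reagent addition at room temperature, reflected ARE reporter activity in HepG2 cells that had been incubated with compound for 16 hr at 37 C in 1% dialyzed FBS.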

[4] = qHTS assay for cell viability of the p53RE-bla HCT-116 cell line (AID 743292); further: nearly all actives have a fitted effect of over 55% in size; further: potency means the concentration at half of the fitted maximal effect
In short: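 After plating at 4,000 cells per well and a 5 h rest at 37 C, HCT-116 cells carrying p53RE-bla received test chemicals in DMSO. Sixteen hours later at 37 C, CellTiter-Glo was added and luminescence recorded following 30 min at room temperature.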

[5] = qHTS assay for small molecule agonists of the antioxidant response element (ARE) signaling pathway measured by Nrf2-dependant transcriptional activity - cell viability counter screen (AID 720653; active means well fitted curve in the direction sought with a large enough effect in the repeat runs; an effect the other way counts as inactive or inconclusive; further: potency means the concentration at half of the fitted maximal effect; on max response: on the % scale 0 is the no-effect control and ±100 the full control effect); settings: ARE-bla HepG2 viability, CellTiter-Glo ATP luminescence, 16 h; max response: stronger effect = lower value
In short: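 ARE-bla HepG2 cells treated with compounds for 16 h at 37C; this counter screen measures viability as intracellular ATP by CellTiter-Glo luminescence after 30 min at room temperature.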

[6] = qHTS Assay for Identifying Gametocytocidal Compounds (AID 743244); further: potency means the concentration at half of the fitted maximal effect;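 on max response: on the % scale 0 is the no-effect control and ±100 the full control effect; actives lower the fluorescent signal which means gametocytes are killed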; settings: P. falciparum 3D7 stage III-V gametocytes, alamarBlue, 72 h; max response: stronger effect = lower value
In short: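 Late gametocytes (III–V), P. falciparum 3D7; 72 h drug, then 24 h alamarBlue; resazurin reduction read by fluorescence.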

[7] = qHTS assay for cell viability of HEK293 cells (AID 743288); settings: ATP luminescence (CellTiter-Glo), 18 h, stronger effect = lower value; further: on the % scale 0 is the no-effect control and ±100 the full control effect; nearly all actives have a fitted effect of over 50% in size
In short: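 Readout is luciferase-coupled ATP content (CellTiter-Glo luminescence, 30 min room temperature) as a measure of metabolically competent cells. Parental HEK293 cells were plated 5 h or more before compound addition, then treated 18 h at 37 C.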

[8] = qHTS assay for small molecule antagonists of the retinoid-related orphan receptor gamma (ROR-gamma) signaling pathway - cell viability counter screen (AID 720652; active means well fitted curve in the direction sought with a large enough effect in the repeat runs; an effect the other way counts as inactive or inconclusive;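 further: CHO reporter cells with doxycycline-induced ROR-gamma expression; series mostly up to about 92 µM; compound exposure lasted 16 hr before ATP read; on the % scale 0 is the no-effect control and ±100 the full control effect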)
In short: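 CHO RORE-LUC/TET-ROR line, 1,000 cells/well, 37 C 5% CO2 5 hr; cpd or DMSO + doxycycline induction, 16 hr. CellTiter-Glo, 30 min RT, luminescence = ATP content.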

Compound: CN(C)c1cc2c(Nc3ccc4c(cnn4Cc4ccccc4)c3)ncnc2cn1
- outcome [1]: inactive
- outcome [2]: inactive

Compound: CCN(CC)CCOc1ccc(/C(=C(\Cl)c2ccccc2)c2ccccc2)cc1
- outcome [3]: inactive
- Potency [4]: 70.8 µM (active)

Compound: OCCOCCN1CCN(C(c2ccccc2)c2ccc(Cl)cc2)CC1 (centres undefined)
- outcome [3]: inactive
- max response [5]: -5.74%
- max response [6]: -10.6%
- max response [7]: -17.9%
- Potency [4]: inactive

Compound: CC(C)C(C)(C)C(C)(C)C(C)(C)S
- outcome [3]: inactive
- outcome [8]: inactive
- max response [5]: -4.36% and 4.23%
- max response [6]: 40.1%
- max response [7]: 6.58% and -3.43%
- Potency [4]: inactive

Compound: Nc1cccc2c(N)cccc12
- outcome [8]: inactive
- max response [7]: -10.7% and -9.55%
- Potency [4]: inactive

Compound: Brc1ccc([C@H]2CN3CCSC3=N2)cc1
- outcome [1]: inactive
- outcome [2]: inactive
- max response [6]: 13.2%

Compound: CCCCCCCCCCCC[N+](C)(C)Cc1ccccc1
- outcome [3]: inactive
- max response [5]: -5.65%
- Potency [6]: 5.01 µM (active)
- max response [7]: -18.2%
- Potency [4]: inactive

Compound: Cc1ncc(CO)c(CO)c1O
- outcome [3]: inactive
- max response [5]: -5.07%
- max response [6]: -15.9%
- max response [7]: -15.6%
- Potency [4]: inactive

Compound: O=C(c1ccccc1)c1ccccc1
- outcome [3]: inactive
- outcome [8]: inactive
- max response [5]: 6.09% and -10.7%
- max response [6]: -8.14%
- max response [7]: -5.39% and 4.23%
- Potency [4]: inactive

Compound: N[C@@H](Cn1ccc(=O)c(O)c1)C(=O)O
- outcome [1]: inactive
- outcome [2]: inactive
- max response [6]: 9.87%

Compound: CC(C)N(CCC(=O)c1ccc2ccccc2c1)Cc1ccccc1
- outcome [1]: inactive
- outcome [2]: inactive

Compound: Nc1c2ccccc2nc2ccccc12
- outcome [3]: inactive
- outcome [8]: inactive
- Potency [5]: 31.6 µM (active)
- Potency [6]: 10 µM (active)
- Potency [4]: inactive

Compound: Nc1ccc(O)cc1
- max response [5]: -19.2%
- max response [7]: -8.77%
- Potency [4]: inactive

Compound: CCN(CC)CCNC(=O)c1ccc(NS(C)(=O)=O)cc1
- outcome [1]: inactive
- outcome [2]: inactive
- max response [6]: -10.8%

Compound: CC(=O)OC/C=C(C)/C=C/C=C(C)/C=C/C1=C(C)CCCC1(C)C
- outcome [8]: inactive
- max response [5]: 6.19% and 7.05%
- max response [6]: -2.65%
- max response [7]: -22.5% and -3.76%
- Potency [4]: inactive

Compound: CCCCCCCCCCCCCCCC[n+]1ccccc1
- max response [5]: -10.4%
- max response [7]: -27.3%
- Potency [4]: inactive

Compound: COc1ccccc1N1CCN(CCN2C(=O)CC3(CCCC3)CC2=O)CC1
- outcome [1]: inactive
- outcome [2]: inactive
- max response [6]: 21.4%

Compound: Cc1cc(C(C)(C)C)c(O)c(C(C)(C)C)c1
- outcome [3]: inactive
- outcome [8]: inactive
- max response [5]: -5.59% and 4.89%
- max response [6]: -17.9%
- max response [7]: -0.0848% and 0.626%
- Potency [4]: inactive

Compound: CC(NN)c1ccccc1 (centres undefined)
- max response [6]: -6.49%

Compound: COc1cc(C(=O)NC2CCCNC2)cc(OC)c1OC (centres undefined)
- max response [6]: -0.328%

Compound: CCO[C@H](Cc1ccc(OCCc2ccc(OS(C)(=O)=O)cc2)cc1)C(=O)O
- max response [6]: 6.84%

Compound: Cc1cc(O)c2c(O)c3c(O)cccc3cc2c1
- max response [6]: 12.2%

Compound: C[C@@]12CCC[C@H]1[C@@H]1CC[C@H]3C[C@@H](O)CC[C@]3(C)[C@H]1CC2
- max response [6]: 4.41%

Compound: CCCc1c2oc(C(=O)O)cc(=O)c2cc2c(=O)cc(C(=O)O)n(CC)c12
- max response [6]: -6.99%

Compound: Cc1nc([N+](=O)[O-])cn1-c1ccc([N+](=O)[O-])cc1
- max response [6]: 9.29%

Compound: CCCCCCCCCCCCCCCC[N+](C)(C)Cc1ccccc1
- Potency [6]: 7.08 µM (active)

Compound: CC1CN(c2cc3c(cc2F)c(=O)c(C(=O)O)cn3-c2ccc(F)cc2F)CCN1 (centres undefined)
- max response [6]: -18.1%

Compound: C1N2CN3CN1CN(C2)C3
- max response [6]: 2.07%

Compound: CC(C(=O)O)c1ccc(/C=C2\CCCCC2=O)cc1 (centres undefined)
- max response [6]: -9.38%

Compound: CCCC(=O)O[C@]1(C(=O)CCl)[C@@H](C)C[C@H]2[C@@H]3CCC4=CC(=O)C=C[C@]4(C)[C@@]3(F)C(=O)C[C@@]21C
- max response [6]: 13.2%

Compound: CN1CC(=O)N2[C@H](c3ccc4c(c3)OCO4)c3[nH]c4ccccc4c3C[C@@H]2C1=O
- max response [6]: -3.23%

Compound: N=C(N)c1ccc(OCCCOc2ccc(C(=N)N)cc2)cc1
- Potency [6]: 4.47 µM (active)

Compound: CC(=O)Nc1ccn(C2COC(COC(=O)c3ccccc3)O2)c(=O)n1 (centres undefined)
- max response [6]: -5.34%

Compound: C[C@H]1C[C@H]2[C@@H]3CCC4=CC(=O)C=C[C@]4(C)[C@H]3C(=O)C[C@]2(C)[C@@]1(O)C(=O)CO
- max response [6]: -0.729%

Compound: CCCCCCCCCCCCCC[N+](C)(C)C
- Potency [6]: 14.1 µM (active)

Compound: Nc1ncnc2nc[nH]c12
- max response [6]: 3.66%

Compound: CC(=O)OCC(=O)[C@@]1(O)CCC2C3CCC4=CC(=O)CC[C@]4(C)C3[C@@H](O)C[C@@]21C (some centres undefined)
- max response [6]: -8.54%

Compound: Cc1cc(OCCOCC[N+](C)(C)Cc2ccccc2)ccc1C(C)(C)CC(C)(C)C
- Potency [6]: 7.08 µM (active)

Compound: CC(NCCC(c1ccccc1)c1ccccc1)c1ccccc1 (centres undefined)
- Potency [6]: 12.6 µM (active)

Compound: OC[C@]1(O)OC[C@@H](O)[C@H](O)[C@@H]1O
- max response [6]: 13.1%

Compound: CC(=O)N(CC(O)CO)c1c(I)c(C(=O)NCCO)c(I)c(C(=O)NCC(O)CO)c1I (centres undefined)
- max response [6]: 13.7%

Compound: O=C(O)CCCC[C@@H]1SC[C@@H]2NC(=O)N[C@@H]21
- max response [6]: -7.74%

Compound: CN1C(CSCC(F)(F)F)Nc2cc(Cl)c(S(N)(=O)=O)cc2S1(=O)=O (centres undefined)
- max response [6]: 2.14%

Compound: CCN1C(=O)c2ccccc2C1Nc1ccc(OCCN2CCCCC2)cc1 (centres undefined)
- max response [6]: -8.48%

Compound: CO/N=C(/C(=O)N[C@@H]1C(=O)N2C(C(=O)O)=C(Cn3nnc(C)n3)CS[C@H]12)c1csc(N)n1
- max response [6]: -11.7%

Compound: O=C(CCC1CCN(Cc2ccccc2)CC1)c1ccc2c(c1)NCCCC2
- max response [6]: -4.54%

Compound: OC(CCCN1CCCCC1)(c1ccccc1)c1ccccc1
- max response [6]: -13.7%
